Test [1] can be described thus: qHTS of pediatric cancer cell lines to identify multiple opportunities for drug repurposing: Confirmatory screen for TC32 cells (AID 1347118).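 Also: cells exposed to compound for 48 h before the read; nearly all actives have a fitted effect of over 65% in size.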 Also: potency is read from the fitted curve at half-maximal effect. A digest of the protocol: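 TC32 cells, 500-1,000/well in growth medium, compound-treated 48 h at 37 °C; viability from CellTiter-Glo luminescence. Primary screen: MIPE 11-point (0.78 nM–46 µM final), NPC 8-point (0.59 nM–46 µM final); confirmatory at 11-point dilutions.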
In general terms: In qHTS, concentration-response curves come from the screen itself.

Test [2] in a line: qHTS of pediatric cancer cell lines to identify multiple opportunities for drug repurposing: Confirmatory screen for control Hh wild type fibroblast cells (AID 1347121). Also: nearly all actives have a fitted effect of over 70% in size. A digest of the protocol: (§1)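 Viability after 48 h compound treatment at 37C, 500-1,000 cells/well, read as ATP luminescence with CellTiter-Glo. Primary screens used 11-point (MIPE, 0.78 nM-46 µM) or 8-point (NPC, 0.59 nM-46 µM) final concentrations; follow-up screens used 11-point dilutions.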

A short description of test [3]: qHTS of pediatric cancer cell lines to identify multiple opportunities for drug repurposing: Confirmatory screen for U-2 OS cells (AID 1347122). Also: nearly all actives have a fitted effect of over 65% in size. Also: potency is read from the fitted curve at half-maximal effect. The procedure, abridged: as §1
The nature of test [4]: qHTS of pediatric cancer cell lines to identify multiple opportunities for drug repurposing: Confirmatory screen for Rh41 cells (AID 1347123).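 Also: 48 h compound exposure; nearly all actives have a fitted effect of over 60% in size.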 A digest of the protocol: as §1
Test [5] is described as follows: qHTS of pediatric cancer cell lines to identify multiple opportunities for drug repurposing: Confirmatory screen for RD cells (AID 1347124).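 Also: cells exposed to compound for 48 h before viability readout; nearly all actives have a fitted effect of over 65% in size.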 The procedure, abridged: as §1
Test [6] can be described thus: qHTS of pediatric cancer cell lines to identify multiple opportunities for drug repurposing: Confirmatory screen for Rh30 cells (AID 1347126). Also: nearly all actives have a fitted effect of over 55% in size. A digest of the protocol:
as §1

Test [7] is described as follows: qHTS of pediatric cancer cell lines to identify multiple opportunities for drug repurposing: Confirmatory screen for Saos-2 cells (AID 1347127). Also: nearly all actives have a fitted effect of over 60% in size. A digest of the protocol: as §1
Test [8] in a line: qHTS of pediatric cancer cell lines to identify multiple opportunities for drug repurposing: Confirmatory screen for OHS-50 cells (AID 1347128).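 Also: compound exposure lasted 48 h at 37 degrees C; nearly all actives have a fitted effect of over 55% in size.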 Also: potency is read from the fitted curve at half-maximal effect. The procedure, abridged:
as §1

Test [9] in a line: qHTS of pediatric cancer cell lines to identify multiple opportunities for drug repurposing: Confirmatory screen for SK-N-SH cells (AID 1347129).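 Also: cells exposed to compound for 48 h before viability read; nearly all actives have a fitted effect of over 60% in size.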 The procedure, abridged: as §1
In test [10] the test system is Zika virus NS2B-NS3 protease. As to the kind of experiment: Primary screen GU AMC qHTS for Zika virus inhibitors (AID 1347154). Also: nearly all actives have a fitted effect of over 70% in size. Also: potency is read from the fitted curve at half-maximal effect. The procedure, abridged:
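Unlinked Zika NS2B hydrophilic domain–NS3 protease complex at 25 nM in 10 mM Tris-HCl pH 8.0, 0.01% Tween 20, with an AMC peptide substrate. Fluorescence change (340/450 nm) over 15 min at room temperature, normalized to controls, fitted to 4-parameter Hill.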

The nature of test [11]: qHTS of pediatric cancer cell lines to identify multiple opportunities for drug repurposing: Confirmatory screen for MG 63 (6-TG R) cells (AID 1347119). Also: nearly all actives have a fitted effect of over 55% in size. Also: potency is read from the fitted curve at half-maximal effect. The procedure, abridged:
as §1

Test [12] can be described thus: qHTS of pediatric cancer cell lines to identify multiple opportunities for drug repurposing: Confirmatory screen for Rh18 cells (AID 1347125). Also: nearly all actives have a fitted effect of over 55% in size. A digest of the protocol:
as §1

Test [13] has as its target N-terminal Xaa-Pro-Lys N-methyltransferase 1 (Homo sapiens) (UniProt Q9BV86). As to the kind of experiment: qHTS Assay for Inhibitors of N-terminal methyltransferase 1 (NTMT1): LOPAC validation of the NTMT1 SAHH-coupled ThioGlo3 Assay (AID 1347143).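 Also: SAH from peptide methylation measured as thiol fluorescence via SAHH coupling and ThioGlo3; nearly all actives have a fitted effect of over 70% in size.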 Also: potency is read from the fitted curve at half-maximal effect. A digest of the protocol: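 Recombinant human NTMT1 (125nM) was pre-incubated 1 min at room temperature with compounds over a concentration range, then a mix of 100uM SAM, 10uM SAHH and 15uM ThioGlo3 (concentrations in added reagent) was added. ThioGlo3 fluorescence (ex 340/em 450nm) after 30 min was normalized to the initial reading.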

For test [14], the system named is Zika virus NS2B-NS3 protease (unlinked). As to the kind of experiment: Optimization of GU AMC qHTS for Zika virus inhibitors: Unlinked NS2B-NS3 protease assay (AID 1347151). Also: nearly all actives have a fitted effect of over 80% in size. Also: potency is read from the fitted curve at half-maximal effect. The procedure, abridged:
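Fluorescence read-out (340 nm ex / 450 nm em) of AMC peptide cleavage, taken immediately and after 15 min at room temperature (~20% conversion). Enzyme was the unlinked NS2B–NS3 complex at 25 nM in Tris pH 8.0 buffer.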

Test [15] relates to Zika virus NS2B-NS3 protease (linked construct). As to the kind of experiment: Confirmatory screen NINDS AMC qHTS for Zika virus inhibitors (AID 1347152). Also: nearly all actives have a fitted effect of over 70% in size. Also: potency is read from the fitted curve at half-maximal effect. A digest of the protocol:
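Linked NS2B-NS3 1 nM, Tris pH 8.0/0.01% Tween 20; cpd 15 min RT dark; + Nle-KRR-AMC 10 µM (Km 18.3 µM); read 0 and 15 min, 340/450 nm; %inh vs controls, 4-param Hill.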

For test [16], the system named is Zika virus NS2B-NS3 protease (unlinked complex). As to the kind of experiment: Confirmatory screen GU AMC qHTS for Zika virus inhibitors (AID 1347153). Also: nearly all actives have a fitted effect of over 70% in size. The procedure, abridged: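 Unlinked NS2B-NS3 complex (25 nM) in 10 mM Tris-HCl pH 8.0, 0.01% Tween 20 preincubated 15 min with compound, then 10 microM Bz-Nle-KRR-AMC (Km 18.3 µM). Fluorescence change over 15 min, normalized, Hill-fitted.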

Test [17] can be described thus: ZIKV-mCherry secondary qHTS for Zika virus inhibitors (AID 1347158). Also: top concentration of the series differs between compounds. The procedure, abridged: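 Vero cells (5,000/well) were given compound, then infected with ZIKV-mCherry at MOI 1 for 48–72 h at 37 °C. After PFA fixation and Hoechst staining, imaging gave percent mCherry-positive cells. The positivity threshold was RFU above 450, 3 SD over negative controls.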
Test [18] relates to Zika virus NS2B-NS3 protease (unlinked complex). As to the kind of experiment: Primary screen GU Rhodamine qHTS for Zika virus inhibitors: Unlinked NS2B-NS3 protease assay (AID 1347159). Also: nearly all actives have a fitted effect of over 60% in size. A digest of the protocol: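 Noncovalent NS2B hydrophilic domain/NS3 protease complex (25 nM final) in 10 mM Tris-HCl pH 8.0, 0.01% Tween 20, preincubated 15 min with compounds (up to 114 microM), then 1.5 microM Rhodamine110 substrate. Fluorescence change over 15 min fitted to 4-parameter Hill.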

A short description of test [19]: Confirmatory screen GU Rhodamine qHTS for Zika virus inhibitors qHTS (AID 1347157). Also: nearly all actives have a fitted effect of over 70% in size. The procedure, abridged: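 Compounds, tested up to 114 microM, were incubated for 15 minutes with 25 nM unlinked NS2B-NS3 protease at pH 8.0. Cleavage of 1.5 microM Rhodamine110 substrate was then followed by fluorescence for 15 minutes.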

The values that follow come from PubChem BioAssay (NCATS).

Values joined by “and” are separate entries in the source; they are usually repeats but may differ in a detail not shown here. Identical values can stand only once. Results filed as inconclusive are left out. Active and inactive are the calls of the source. Calls follow the shape of the dose curve; as a rule, active = well fitted curve in the direction sought with a large enough effect; inconclusive = small, poorly fitted or top-dose-only effect, or another doubt; inactive = no such curve, though single readings can be large; an effect the other way counts as inactive or inconclusive.

N-terminal Xaa-Pro-Lys N-methyltransferase 1 (Homo sapiens), sequence (Q9BV86 whole entry, looked up): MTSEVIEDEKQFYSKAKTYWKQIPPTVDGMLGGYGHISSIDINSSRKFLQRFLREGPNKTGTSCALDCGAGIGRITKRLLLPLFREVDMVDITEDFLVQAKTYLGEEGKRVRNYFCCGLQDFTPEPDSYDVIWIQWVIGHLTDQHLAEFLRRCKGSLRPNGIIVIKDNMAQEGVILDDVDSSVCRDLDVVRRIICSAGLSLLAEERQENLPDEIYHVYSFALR

For `NC(=O)c1cccnc1`, in [1], the Potency was 16.5 µM (active). Also, the Potency result in test [2], in [3], in test [4], in test [5], in test [6] and in test [7] was “inactive” throughout. Further, the Potency result in test [8], in test [9] and in test [10] was “inactive” each time.
As to `Nc1nc(N)c2nc(CNc3ccc(C(=O)NC(CCC(=O)O)C(=O)O)cc3)cnc2n1` (stereo not given), the Potency in [1] is 0.329 µM (active); in test [8] it was 0.369 µM (active); in test [13], 56.2 µM (active); in [14], 26.7 µM (active); in test [15], 27.1 µM (active); in test [10], 21.5 µM (active). Further, the Potency result in test [11], in test [2], in test [3], in test [4], in test [12] and in test [6] was “inactive” in each case. Further, the Potency result in [7] and in test [9] was “inactive” throughout.
As for `N=C(N)c1ccc(OCCCCCOc2ccc(C(=N)N)cc2)cc1`, the Potency in [11] was 11.7 µM (active). The Potency result in test [12], in test [8], in [9] and in test [10] was “inactive” throughout.
Consider `CC(=O)Oc1ccccc1C(=O)Nc1ncc([N+](=O)[O-])s1`, for which the Potency entry in test [10] was “inactive”.
Turning to `O=C(O)c1cn(C2CC2)c2cc(N3CCNCC3)c(F)cc2c1=O`, the Potency in [15] was 24.1 µM (active).
As to `O=C(O)C1CCCN(CCC=C(c2ccccc2)c2ccccc2)C1` (stereo not given), the Potency result in test [13], in test [14] and in [10] was “inactive” throughout.
Turning to `CCCCS(=N)(=O)CCC(N)C(=O)O` (stereo not given), the Potency entry in test [13], in test [14] and in test [10] was “inactive” each time.
Regarding `CCCc1nc(C)c2c(=O)[nH]c(-c3cc(S(=O)(=O)N4CCN(CC)CC4)ccc3OCC)nn12`, the Potency result in test [15] and in test [16] was “inactive” in each case.
Regarding `O=C(O)CSCC(=O)NC1CCSC1=O` (stereo not given), in [10], the Potency result was “inactive”.
On to `COC(=O)Nc1nc2ccc(C(=O)c3ccccc3)cc2[nH]1`, for which the results for the Potency in test [1], in [3] and in test [8] were 0.369 µM (active), 1.85 µM (active) and 2.93 µM (active), respectively. For the same compound, the Potency entry in test [2], in test [12], in [6], in [9], in test [14] and in [10] was “inactive” throughout. Further, the compound was called inactive in [17].
As to `O=C(NCC1CN(c2ccc(N3CCOCC3=O)cc2)C(=O)O1)c1ccc(Cl)s1` (stereo not given), the Potency in [1] is 2.61 µM (active). The Potency entry in [2], in test [3], in test [5], in test [12], in test [6] and in test [9] was “inactive” each time. Also, the Potency entry in test [10] and in [18] was “inactive” throughout.
Take `COc1c(N2CCNC(C)C2)c(F)cc2c(=O)c(C(=O)O)cn(C3CC3)c12` (stereo not given): the Potency in test [15] is 27.1 µM (active) and 30.4 µM (active); in test [10], 16.1 µM (active) and 24.1 µM (active).
For the compound `CCCCOc1ccc(CC(=O)NO)cc1`, the Potency entry in test [11], in test [2], in test [3], in [5], in [7] and in test [8] was “inactive” throughout. Further, the Potency entry in test [9] and in test [10] was “inactive” each time.
For `O=S(=O)(O)CCS`, the Potency entry in test [1], in test [3], in test [4], in [12], in test [6] and in test [9] was “inactive” each time. For the same compound, the Potency entry in test [10] is “inactive”. The Potency in test [11] is 5.22 µM (active).
Regarding `COc1ccc2cc3[n+](cc2c1OC)CCc1cc2c(cc1-3)OCO2`, the Potency entry in test [10] is “inactive”.
For the compound `CN1CCN(c2c(F)cc3c(=O)c(C(=O)O)cn(CCF)c3c2F)CC1`, the Potency entry in [10] is “inactive”.
Still for that read-out and setting: the value for `CCOC(=O)c1ccc(OC(=O)CCCCCN=C(N)N)cc1` was “inactive”.
In the case of `Cc1ccc(S(=O)(=O)N[C@@H](Cc2ccccc2)C(=O)CCl)cc1`, the Potency entry in [14] and in [10] was “inactive” throughout.
For `COc1cccc(N(C)C(=S)Oc2ccc3c(c2)CCCC3)n1`, in test [10], the Potency entry was “inactive”.
For `N[C@@H](Cc1ccc(O)c(O)c1)C(=O)O`, the Potency was 50.1 µM (active) in test [13] and 27.1 µM (active) in [10].
On to `CCn1cc(C(=O)O)c(=O)c2cc(F)c(N3CCNCC3)cc21`, for which the Potency in test [15] was 27.1 µM (active).
With `CNC1CCCN(c2c(F)cc3c(=O)c(C(=O)O)cn(C4CC4)c3c2OC)C1` (stereo not given), the Potency in test [15] was 27.1 µM (active); in [10], 25.6 µM (active). Further, the Potency result in test [16] is “inactive”.
On to `O=C(O)c1ccc(-n2nc(-c3ccccc3O)nc2-c2ccccc2O)cc1`, for which the Potency result in test [15], in test [16] and in test [10] was “inactive” throughout.
As for `NC(=O)c1cccc(N)c1`, the Potency entry in [13] and in test [10] was “inactive” each time.
Take `OCc1ccc(-c2nn(Cc3ccccc3)c3ccccc23)o1`: the Potency in test [13] was 28.2 µM (active); in test [14], 23.8 µM (active); in test [15], 24.1 µM (active); in test [16], 24.1 µM (active); in test [10] it was 30.4 µM (active).
Consider `CC(C)(Sc1cc(C(C)(C)C)c(O)c(C(C)(C)C)c1)Sc1cc(C(C)(C)C)c(O)c(C(C)(C)C)c1`, for which the compound was called inactive in test [19].
